Laboratory results published in PubChem BioAssay (EPA / NIEHS).
Calls of active or inactive are those of the source. How the source made its calls: active means hit-call score of the fitted dose curve at least 0.9, where 1 is the maximum; inactive means score below 0.9.

Assays:
[1] = ATG_CRE_CIS: Attagene CIS-FACTORIAL HepG2 Assay for human cAMP Responsive Element (CRE) binding protein 3 (AID 2282926); details: HepG2 CRE cis-reporter, Attagene multiplexed mRNA; actives raise or lower the signal
Procedure, shortened: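 Capillary electrophoresis of 6-FAM-labelled, HpaI-digested PCR products quantified reporter transcripts. These came from HepG2 transiently transfected with cis-element reporters and exposed to test chemicals for 24 hours, with DMSO defining baseline activity.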

[2] = molecular target: CCAAT/enhancer-binding protein beta (Homo sapiens) (UniProt P17676); experiment: ATG_C_EBP_CIS: Attagene CIS-FACTORIAL HepG2 Assay for human CCAAT/Enhancer Binding Protein (C/EBP) beta (AID 2282927); details: HepG2 Attagene cis-factorial transcription factor reporter; actives raise or lower the signal
CCAAT/enhancer-binding protein beta (Homo sapiens), sequence (P17676 whole entry, looked up): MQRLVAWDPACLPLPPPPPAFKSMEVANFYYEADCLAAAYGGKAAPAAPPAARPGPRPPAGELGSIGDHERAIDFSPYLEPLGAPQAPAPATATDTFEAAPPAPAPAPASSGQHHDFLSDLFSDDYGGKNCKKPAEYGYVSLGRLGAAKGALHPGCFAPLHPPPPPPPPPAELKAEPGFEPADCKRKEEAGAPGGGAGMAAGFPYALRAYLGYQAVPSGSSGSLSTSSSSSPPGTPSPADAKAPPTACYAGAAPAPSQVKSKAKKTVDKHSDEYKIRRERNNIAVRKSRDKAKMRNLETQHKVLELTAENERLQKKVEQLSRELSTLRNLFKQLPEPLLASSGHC
Procedure, shortened: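 HepG2 transiently transfected with multiplexed reporter units under cis-regulatory promoters reporting endogenous C/EBPb activity. After 24 h exposure, reporter mRNA assayed by RT-PCR, fluorescent labelling, HpaI digestion and capillary electrophoresis; bidirectional fitting versus DMSO.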

[3] = ATG_CMV_CIS: Attagene CIS-FACTORIAL HepG2 Assay for human CMV (Internal Marker) (AID 2282928); details: HepG2 CMV promoter reporter, transcription factor profiling; actives raise or lower the signal;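 further: endpoint acts as a background internal control marker rather than a target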
Procedure, shortened: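 Reporter transcripts from transfected HepG2 cells are isolated after 24 h of chemical dosing, reverse-transcribed and amplified. Fragments labeled with 6-FAM are cut with HpaI and quantified by capillary electrophoresis; DMSO defines baseline.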

[4] = ATG_DR4_LXR_CIS: Attagene CIS-FACTORIAL HepG2 Assay for human Liver X Receptor (LXR), DR4 submotif (AID 2282929); details: HepG2 Attagene DR4 cis-reporter, mRNA transcription; actives raise or lower the signal
Procedure, shortened: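 Transiently transfected HepG2 liver cells; cis-regulated reporters; 24 h dosing. RT-PCR plus CE read-out of reporter mRNA. DMSO baseline, bidirectional curve fitting.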

[5] = molecular target: Aryl hydrocarbon receptor (Homo sapiens) (UniProt P35869); experiment: ATG_Ahr_CIS: Attagene CIS-FACTORIAL HepG2 Assay for human Aryl Hydrocarbon Receptor (Ahr) (AID 2282930); details: HepG2 AhR cis-factorial reporter transcription; actives raise or lower the signal
Aryl hydrocarbon receptor (Homo sapiens), sequence (P35869 whole entry, looked up): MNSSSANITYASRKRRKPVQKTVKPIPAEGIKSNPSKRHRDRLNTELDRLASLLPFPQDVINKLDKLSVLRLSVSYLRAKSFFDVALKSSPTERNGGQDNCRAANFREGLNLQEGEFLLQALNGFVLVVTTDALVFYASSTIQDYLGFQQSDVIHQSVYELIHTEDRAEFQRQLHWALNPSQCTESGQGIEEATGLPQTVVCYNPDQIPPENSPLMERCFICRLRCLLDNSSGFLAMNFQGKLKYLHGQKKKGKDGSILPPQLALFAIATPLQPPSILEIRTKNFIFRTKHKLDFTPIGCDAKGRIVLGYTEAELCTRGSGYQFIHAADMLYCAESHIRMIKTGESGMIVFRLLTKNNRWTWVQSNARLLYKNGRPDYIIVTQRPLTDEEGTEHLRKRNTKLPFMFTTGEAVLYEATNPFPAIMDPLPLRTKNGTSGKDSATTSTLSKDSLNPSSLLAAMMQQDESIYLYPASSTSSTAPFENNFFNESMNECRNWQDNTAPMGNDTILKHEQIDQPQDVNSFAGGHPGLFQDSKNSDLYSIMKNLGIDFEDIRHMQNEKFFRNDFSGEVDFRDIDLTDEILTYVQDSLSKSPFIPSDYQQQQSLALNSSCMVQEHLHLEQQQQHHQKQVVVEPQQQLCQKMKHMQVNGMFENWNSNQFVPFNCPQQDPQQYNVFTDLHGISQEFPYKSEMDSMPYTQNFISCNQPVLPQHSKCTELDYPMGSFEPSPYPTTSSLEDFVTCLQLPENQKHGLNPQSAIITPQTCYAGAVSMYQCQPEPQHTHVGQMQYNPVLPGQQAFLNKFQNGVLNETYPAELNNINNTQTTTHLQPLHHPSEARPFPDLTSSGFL
Procedure, shortened: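 HepG2 cells transiently transfected with cis-element-driven multiplexed reporter units; endogenous AhR activity read as reporter mRNA 24 h after dosing, via RT-PCR, 6-FAM labelling, HpaI digestion and capillary electrophoresis. Bidirectional fit relative to DMSO.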

[6] = ATG_AP_1_CIS: Attagene CIS-FACTORIAL HepG2 Assay for human Activator Protein 1 (AP-1) (AID 2282931); details: HepG2 Attagene cis-factorial AP-1 reporter mRNA; actives raise or lower the signal
Procedure, shortened: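 We transfected HepG2 cells transiently with a set of cis-regulated reporter transcription units, dosed them for 24 h, and quantified reporter mRNA via RT-PCR and capillary electrophoresis, scoring gain or loss of signal relative to DMSO.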

[7] = ATG_AP_2_CIS: Attagene CIS-FACTORIAL HepG2 Assay for human Activator Protein 2 (AP-2) (AID 2282932); details: HepG2 AP-2 cis-reporter, Attagene transcription factor profiling; actives raise or lower the signal
Procedure, shortened: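 Liver-derived HepG2 line, cis-reporter system measuring endogenous factors; 24 h dosing; reporter mRNA detected by fluorescent RT-PCR and capillary electrophoresis.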

[8] = ATG_BRE_CIS: Attagene CIS-FACTORIAL HepG2 Assay for human Bone Morphogenetic Protein (BMP) Response Element (BRE) (AID 2282933); details: HepG2 BMP response element reporter, Attagene transcription factor profiling; actives raise or lower the signal
Procedure, shortened: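 HepG2 cells transiently transfected with multiplexed cis-element reporter units were dosed with chemical for 24 h. Reporter mRNA was measured by RT-PCR with fluorescent labelling, HpaI digestion and capillary electrophoresis; bidirectional fitting relative to DMSO.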

[9] = molecular target: Retinoic acid receptor alpha (Homo sapiens) (UniProt P10276); experiment: ATG_DR5_RAR_CIS: Attagene CIS-FACTORIAL HepG2 Assay for human Retinoic Acid Receptor Alpha (RARE), DR5 submotif (AID 2282934); details: HepG2 Attagene cis-factorial RARE DR5 reporter, mRNA; actives raise or lower the signal;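 on AC50: reporter responds to endogenous RAR alpha beta and gamma in HepG2 not RARA alone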
Retinoic acid receptor alpha (Homo sapiens), sequence (P10276 whole entry, looked up): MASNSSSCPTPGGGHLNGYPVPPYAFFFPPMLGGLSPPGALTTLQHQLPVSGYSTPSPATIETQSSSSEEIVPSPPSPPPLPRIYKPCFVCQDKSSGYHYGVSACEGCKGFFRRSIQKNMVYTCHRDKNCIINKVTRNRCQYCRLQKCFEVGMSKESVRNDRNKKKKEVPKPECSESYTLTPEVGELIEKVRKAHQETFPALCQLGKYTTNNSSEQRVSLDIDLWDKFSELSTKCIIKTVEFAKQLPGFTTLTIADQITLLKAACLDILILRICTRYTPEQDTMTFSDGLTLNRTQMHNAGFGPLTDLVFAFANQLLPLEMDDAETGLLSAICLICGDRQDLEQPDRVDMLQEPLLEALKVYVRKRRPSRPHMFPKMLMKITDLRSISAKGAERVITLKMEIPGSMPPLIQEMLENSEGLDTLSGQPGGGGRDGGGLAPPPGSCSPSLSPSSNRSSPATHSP
Procedure, shortened: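 HepG2 cells transiently transfected with multiplexed reporter units; DR5 cis-element drives reporter through endogenous transcription factors. After 24 h dosing, reporter mRNA quantified by RT-PCR, fluorescent labeling, HpaI digestion and capillary electrophoresis; bidirectional fitting versus DMSO.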

[10] = molecular target: Transcription factor E2F1 (Homo sapiens) (UniProt Q01094); experiment: ATG_E2F_CIS: Attagene CIS-FACTORIAL HepG2 Assay for human E2F Transcription Factor 1 (AID 2282935); details: HepG2 Attagene cis-reporter, E2F reporter RNA transcripts; actives raise or lower the signal
Transcription factor E2F1 (Homo sapiens), sequence (Q01094 whole entry, looked up): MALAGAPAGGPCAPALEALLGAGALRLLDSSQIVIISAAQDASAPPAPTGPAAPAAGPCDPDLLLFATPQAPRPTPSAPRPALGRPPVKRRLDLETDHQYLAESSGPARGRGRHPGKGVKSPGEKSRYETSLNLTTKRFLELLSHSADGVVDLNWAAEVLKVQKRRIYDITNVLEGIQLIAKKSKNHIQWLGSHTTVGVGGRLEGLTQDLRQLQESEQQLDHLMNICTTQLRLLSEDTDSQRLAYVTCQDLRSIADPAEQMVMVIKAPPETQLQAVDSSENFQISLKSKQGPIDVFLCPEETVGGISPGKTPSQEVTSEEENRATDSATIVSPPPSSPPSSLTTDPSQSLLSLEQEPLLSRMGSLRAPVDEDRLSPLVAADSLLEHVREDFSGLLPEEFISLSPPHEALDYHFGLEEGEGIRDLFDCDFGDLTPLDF
Procedure, shortened: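 Liver-derived HepG2 cells expressing transfected promoter-driven reporter units received test chemical for 24 hours. Signal gains or losses were fitted bidirectionally against DMSO.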

[11] = ATG_E_Box_CIS: Attagene CIS-FACTORIAL HepG2 Assay for human Enhancer Box (E-box) (AID 2282936); details: HepG2 E-box cis-reporter transcription, actives raise or lower the signal
Procedure, shortened: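 In this cell-based setup, HepG2 cells bearing transfected promoter-driven reporter units were exposed to chemicals for 24 h; reporter transcripts were amplified, 6-FAM-labelled, cut with HpaI and sized by capillary electrophoresis.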

[12] = ATG_M_61_CIS: Attagene CIS-FACTORIAL HepG2 Assay for M61 Transcription Factor (Internal Marker) (AID 2282937); details: HepG2 Attagene CIS-FACTORIAL M61 internal marker reporter; actives raise or lower the signal
Procedure, shortened: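 Multiplexed reporter mRNA assay, HepG2 human hepatoma cells, 24 h treatment. Signal: FAM-labelled, HpaI-digested RT-PCR fragments by CE. Fit: bidirectional, baseline DMSO.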

[13] = ATG_EGR_CIS: Attagene CIS-FACTORIAL HepG2 Assay for human Early Growth Response 1 (EGR1) (AID 2282938); details: HepG2 Attagene CIS-FACTORIAL EGR reporter mRNA; actives raise or lower the signal
Procedure, shortened: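 Multiplexed cis-reporter system in human hepatoma HepG2 cells, transiently transfected. Cells are dosed for 24 h; reporter transcripts are amplified, fluorescently tagged and sized by capillary electrophoresis, with DMSO as negative control.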

[14] = ATG_M_19_CIS: Attagene CIS-FACTORIAL HepG2 Assay for M19 Transcription Factor (Internal Marker) (AID 2282939); details: HepG2 Attagene CIS-FACTORIAL M19 internal marker reporter; actives raise or lower the signal
Procedure, shortened: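 HepG2 cells transiently transfected with cis-regulated multiple reporter transcription units were dosed for 24 h; reporter mRNA was quantified by RT-PCR, 6-FAM primer-extension labelling, HpaI digestion and capillary electrophoresis, with bidirectional fitting against DMSO baseline.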

[15] = ATG_Ets_CIS: Attagene CIS-FACTORIAL HepG2 Assay for human Erythroblast Transformation Specific (ETS) (AID 2282941); details: HepG2 ETS cis-reporter transcription, actives raise or lower the signal
Procedure, shortened: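 Bidirectional fit versus DMSO of reporter mRNA signal, detected by RT-PCR and capillary electrophoresis in HepG2 cells transiently transfected with cis-element reporters and dosed 24 h.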

[16] = molecular target: Hepatocyte nuclear factor 3-beta (Homo sapiens) (UniProt Q9Y261); experiment: ATG_FoxA2_CIS: Attagene CIS-FACTORIAL HepG2 Assay for human Forkhead box A2 (FOXA2) (AID 2282942); details: HepG2 cis-reporter transcription factor activity, 24 h; actives raise or lower the signal
Hepatocyte nuclear factor 3-beta (Homo sapiens), sequence (Q9Y261 whole entry, looked up): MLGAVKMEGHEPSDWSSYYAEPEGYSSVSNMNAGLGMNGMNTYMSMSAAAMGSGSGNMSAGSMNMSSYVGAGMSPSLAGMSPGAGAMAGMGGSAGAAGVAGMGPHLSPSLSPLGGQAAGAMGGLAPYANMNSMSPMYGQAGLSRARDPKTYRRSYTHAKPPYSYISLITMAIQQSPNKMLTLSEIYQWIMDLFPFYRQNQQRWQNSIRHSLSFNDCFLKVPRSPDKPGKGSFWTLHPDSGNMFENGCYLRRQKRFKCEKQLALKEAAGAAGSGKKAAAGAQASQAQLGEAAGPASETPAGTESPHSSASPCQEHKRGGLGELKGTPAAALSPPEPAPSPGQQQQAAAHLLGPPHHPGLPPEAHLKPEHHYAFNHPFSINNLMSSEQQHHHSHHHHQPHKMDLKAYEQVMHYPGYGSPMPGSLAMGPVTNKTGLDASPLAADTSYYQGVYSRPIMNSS
Procedure, shortened: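 Multiplexed cis-element reporter assay in transiently transfected HepG2. Twenty-four hours post-dosing, RNA was reverse-transcribed, amplified, FAM-labelled, HpaI-digested and separated by CE. Activity gain or loss relative to DMSO.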

[17] = ATG_FoxO_CIS: Attagene CIS-FACTORIAL HepG2 Assay for human Forkhead box O (FoxO) (AID 2282943); details: HepG2 Attagene cis-reporter, FoxO element, mRNA; actives raise or lower the signal
Procedure, shortened: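 HepG2 cells transiently transfected with cis-element-driven reporter units report endogenous FoxO activity. After 24 h chemical exposure, reporter mRNA quantified by RT-PCR, fluorescent labeling, HpaI digestion and capillary electrophoresis; bidirectional fit versus DMSO.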

[18] = ATG_GATA_CIS: Attagene CIS-FACTORIAL HepG2 Assay for human GATA Binding Protein (AID 2282944); details: HepG2 GATA cis-element reporter, Attagene multiplex mRNA; actives raise or lower the signal
Procedure, shortened: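 HepG2 cells transiently transfected with multiplexed cis-element reporter units reflecting endogenous transcription factor activity; reporter mRNA measured after 24 h dosing by RT-PCR, 6-FAM labeling, HpaI digestion and capillary electrophoresis. Bidirectional fitting versus DMSO baseline.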

[19] = ATG_GLI_CIS: Attagene CIS-FACTORIAL HepG2 Assay for human Zinc Finger Protein GLI1 (AID 2282945); details: HepG2, Attagene cis-factorial reporter mRNA, GLI element; actives raise or lower the signal
Procedure, shortened: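 Transiently transfected HepG2 cells report endogenous transcription factor activity via cis-element-driven reporter units. After 24 h compound exposure, reporter mRNA was measured by RT-PCR with capillary electrophoresis; bidirectional fitting against DMSO baseline.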

[20] = ATG_ERE_CIS: Attagene CIS-FACTORIAL HepG2 Assay for Estrogen Response Element (ERE) (AID 2282940); details: HepG2 ERE cis-reporter, Attagene RNA transcript; actives raise or lower the signal
Procedure, shortened: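 HepG2 cells transiently transfected with cis-promoter-driven multiplexed reporter transcription units report endogenous TF activity. After 24 h compound exposure, reporter mRNA is quantified by RT-PCR with capillary electrophoresis fluorescence; bidirectional fitting versus DMSO baseline.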

Measured: AC50

C#CC(C)(O)CC(C)C (centres undefined)
not listed: [20]
inactive: all other assays above

C[Si](C)(C)O[Si](C)(C)C
not listed: [20]
inactive: all other assays above

N#Cc1cscn1
active: [5] 34.7 µM
not listed: [20]
inactive: all other assays above

Cc1[nH]c(=O)c(C#N)cc1-c1ccncc1
active: [3] 24.3 µM | [4] 26.6 µM
not listed: [15]
inactive: all other assays above

COC(=O)C=C(C)CCC=C(C)C
inactive: all assays above

CCc1cc(C(C)(C)C)c(O)c(C(C)(C)C)c1
active: [3] 53.9 µM | [4] 23.2 µM | [6] 63.7 µM | [9] 5.23 µM | [11] 24.4 µM
not listed: [20]
inactive: all other assays above

CC(=O)CC(=O)Nc1ccccc1
not listed: [20]
inactive: all other assays above

OC[C@H]1O[C@@H](Oc2ccc(O)cc2)[C@H](O)[C@@H](O)[C@@H]1O
inactive: all assays above

COc1cc([C@@H]2c3cc4c(cc3[C@@H](O[C@@H]3O[C@@H]5CO[C@@H](C)O[C@H]5[C@H](O)[C@H]3O)[C@H]3COC(=O)[C@H]23)OCO4)cc(OC)c1O
not listed: [20]
inactive: all other assays above

CCCC[P+](CCCC)(CCCC)CCCC
not listed: [20]
inactive: all other assays above

Cc1cc(CCC(=O)OCCOCCOCCOC(=O)CCc2cc(C)c(O)c(C(C)(C)C)c2)cc(C(C)(C)C)c1O
not listed: [20]
inactive: all other assays above

CCC(=O)OCCOc1ccccc1
inactive: all assays above

CC(C)(C)c1ccc(C(=O)O)cc1
not listed: [20]
inactive: all other assays above

NCc1ccco1
not listed: [20]
inactive: all other assays above
